Screening results as filed in PubChem.
Compounds with a hit are over-represented: about 3.8% of the library has one in this group of screens.
Wnt bcat act – Wnt/beta-catenin pathway activators, primary screen, cell-based, plate reader, single point; Wnt/beta-catenin reporter cell assay, activator; activation, % at 9.35 µM; hit rate 1.2% among 300,000; AID 743398, 2014; in the data active = activation above about 30%, passing the limit was not always enough;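 also: 0% = neutral control wells and 100% = positive control wells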
MITF TRPM1 HTS – activators of MITF-driven TRPM1 promoter reporter, primary screen, cell-based, SK-MEL-5, luciferase, single point. SK-MEL-5 TRPM1-promoter luciferase, 24 h; % of positive control, neutral wells = 0. activation, % at 12.5 µM. hit rate 0.75% among 300,000. AID 588334, 2011;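 active = mean activation of at least 80% with every replicate also reaching 80%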;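 also: 0% = neutral control wells and 100% = parthenolide positive control wells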
esBAF inh – Bmi1 luciferase reporter increase in mESCs, primary screen, esBAF inhibitor project, mouse ES cells, Bmi1 luciferase knock-in, single point; 24 h; 100% = twice the neutral-well signal; reporter increase, % at 12.5 µM; hit rate 2% among 350,000; AID 602393, 2012; in the data active = activation above about 40%;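 also: 0% = median of the plate's neutral control wells and 100% = double that signal; a rise in the Bmi1 reporter signal indicates esBAF inhibition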
HSF-1 act – HSF-1 activators, primary screen, NIH3T3-HGL cells, MG132 stress, luminescence, single point; NIH3T3-HGL HSF-1 luciferase reporter, 8 h; 100% = twice DMSO control signal; activation, % at 9 µM; hit rate 1.7% among 300,000;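 active = mean replicate activation of at least 50% with a set share of replicates each reaching 50%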;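 also: 0% = median of the neutral control wells and 100% = twice that signal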
HSF1 inhib – HSF1 inhibitors in luciferase reporter cells, primary screen, cell-based, NIH3T3, luminescence. hit rate 0.77% among 300,000. activity change, negative = inhibition, % at 7.5 µM (by protocol). NIH3T3-HGL HSE-luciferase, MG132-induced, luminescence 8 h; hits give low values;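 active = more than half of replicate wells show activity change below -50%, luminescence cut by over half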;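 also: luciferase reports HSF-1 transcriptional activity via heat shock element; 0% = median of DMSO wells and -100% = zero luminescence signal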
The depositor's hits bear a star; u = inconclusive; x = not tested or not shown.

SMILES	Wnt bcat act	MITF TRPM1 HTS	esBAF inh	HSF-1 act	HSF1 inhib
CCN(CC)c1ccc2c(C)c(Cl)c(=O)oc2c1	-1	2	x	-2	-5
COc1cnn(-c2cc(Oc3ccc(C)cc3)ncn2)c(=O)c1Cl	x	5	13	95*	45
C[C@H]1CCCCO[C@H](CN(C)Cc2ccccc2)[C@@H](C)CN([C@@H](C)CO)C(=O)c2cc(NS(=O)(=O)c3cn(C)cn3)ccc2O1	x	x	5	x	x
O=C(NNC(=S)Nc1ccccc1Cl)c1ccccc1Cl	26	78	53*	37	25
Cc1ccccc1NC(=O)C1COc2ccccc2O1 (stereo not given)	7	5	3	u	25
COc1ccccc1-c1ccc2c(c1)[C@@H]1[C@@H](CCN1S(=O)(=O)c1ccccc1F)[C@H](CO)N2	x	x	-1	x	x
O=C(c1cc(-c2ccc(Cl)cc2Cl)on1)N1CCCCCC1	33*	42	-8	26	17
CC(C)(C)c1ccc(S(=O)(=O)NCC(=O)Nc2ccc(-c3nc4ccccc4s3)cc2)cc1	x	58	53*	-14	-4
Cc1ccc(CS(=O)(=O)c2ncc(Cl)c(C(=O)Nc3nnc(C(C)C)s3)n2)cc1	-8	-80	-3	-76	-71*
C[C@@H]1CN([C@H](C)CO)C(=O)c2cc(C3=CCCC3)cnc2O[C@H]1CN(C)Cc1cccnc1	x	x	-8	x	x
C(=C\c1ccccc1)/CSc1ccccn1	54*	109*	x	130*	104
CCOc1ccc2nc(NC(=O)CSCC(=O)Nc3cc(C)on3)sc2c1	u	104*	5	-47	-29
CC(=O)Nc1cccc(NC(=O)CSc2nnc(Cc3cccn3C)n2-c2ccc(F)cc2)c1	-1	-6	2	-72	-65*
COc1ccc(-c2csc(CCn3nc(C)cc3C)n2)cc1	0	6	x	7	5
c1ccc(-n2ncc3c(NC4CCCCCC4)ncnc32)cc1	24	x	55*	28	29
Cc1ccc(Cl)cc1N1CCN(C2CCCCC2NS(=O)(=O)c2ccccc2)CC1 (stereo not given)	x	3	-13	76*	43
CO[C@H]1CN(C)C(=O)c2ccc(NS(=O)(=O)c3ccccc3)cc2OC[C@H](C)N(C(=O)NC(C)C)C[C@H]1C	x	x	-4	x	x
O=C([C@@H]1[C@@H](CO)[C@@H]2Cn3c(ccc(-c4cccnc4)c3=O)[C@H]1N2Cc1ccncc1)N1CCOCC1	x	x	-1	x	x
O=C(CCC(=O)N1CCN(c2ccc(O)cc2)CC1)c1ccc(Br)cc1	x	x	x	91*	40
Clc1ccc(OCc2cc(-c3ccccc3)no2)cc1Cl	1	30	x	34	21
COc1ccccc1C#Cc1cnc2c(c1)C(=O)N([C@H](C)CO)C[C@H](C)[C@H](CN(C)C)O2	x	x	5	x	x
CCCCc1ccc(NC(=S)Nc2cccnc2)cc1	1	1	x	-27	-24
O=C(Nc1nc2c(s1)CCCC2)c1ccc(Br)o1	x	5	-14	41	19
O=C1c2ccccc2C(=O)N1CCc1csc(-c2cccc(Cl)c2)n1	3	x	x	-51	-33
Cc1cc(=O)n2nc(-c3ccc(C(F)(F)F)cc3)sc2n1	x	5	9	-76	-70*
SMILES	Wnt bcat act	MITF TRPM1 HTS	esBAF inh	HSF-1 act	HSF1 inhib
C[C@H](CO)N1C[C@H](C)[C@H](CN(C)C(=O)Nc2cccc3ccccc23)OCCCC[C@H](C)Oc2ccc(NC(=O)Cc3ccccc3)cc2C1=O	x	x	8	x	x
O=C(O)c1ccc(-c2noc(-c3ccccc3Cl)n2)cc1	39*	13	3	33	18
N/C(=N\OC(=O)c1ccc(Cl)cc1[N+](=O)[O-])c1cccnc1	37*	x	x	45	19
Cc1cc(C(=O)Nc2cccc3c2O[C@@H](CN(C)C(=O)Nc2ccc(C(F)(F)F)cc2)[C@H](C)CN([C@@H](C)CO)C3=O)n(C)n1	x	x	5	x	x
Cc1cccc(-c2noc(-c3ccc(Cl)cc3[N+](=O)[O-])n2)c1	43*	71	x	38	9
Cc1c(C)c2ccc(OCC(=O)Nc3ccccn3)c(C)c2oc1=O	-11	-87	-85	-91	-88*
Nc1cccc2c1C(=O)N(C(=O)/C=C/c1cccc(F)c1)C2=O	4	-34	-4	22	21
COc1cc(OC)cc(C(=O)Nc2ccc3c(c2)OCCO3)c1	14	x	42*	28	15
COc1cccc(-c2nnc(SCc3nc4ccccc4s3)n2C)c1	x	0	14	64*	23
COc1cc(NC(=O)CC(C)S(=O)(=O)c2ccc3c(c2)NC(=O)CO3)cc(OC)c1OC (stereo not given)	-1	7	-4	55*	12
O=C(O)c1ccccc1CSc1nc2ccccc2o1	5	46	34	28	12
Cc1ccc(S(=O)(=O)N(C)C[C@@H]2Oc3ccc(NC(=O)Nc4c(C)noc4C)cc3CC(=O)N([C@@H](C)CO)C[C@@H]2C)cc1	x	x	3	x	x
CNC[C@H]1Oc2ccc(NS(=O)(=O)c3ccc(C)cc3)cc2C(=O)N([C@@H](C)CO)C[C@H]1C	x	x	0	x	x
O=C(C[C@H]1C=C[C@H](NC(=O)c2ccccc2)[C@@H](CO)O1)Nc1ccc(-c2ccccc2)cc1	x	x	14	x	x
CCc1cccc2c(C(=O)CN3C(=O)NC4(CCCCCC4)C3=O)c[nH]c12	-2	102*	-22	x	x
COc1ccccc1CC(=O)O/N=C(\N)c1ccccn1	-2	32	x	19	13
CCCOc1ccc2c3c(c(=O)oc2c1)CCCC3	x	32	48*	22	6
COCCNC(=O)C[C@@H]1C=C[C@H](NC(=O)NC2CCCC2)[C@@H](CO)O1	x	x	-5	x	x
C[C@@H]1CN([C@@H](C)CO)C(=O)c2cc(-c3cccnc3)cnc2O[C@H]1CN(C)C(=O)Nc1ccc2c(c1)OCO2	x	x	13	x	x
NCC[C@@H]1CC[C@@H](NC(=O)C2CCCC2)[C@@H](CO)O1	x	x	-3	x	x
COc1ccccc1NC(=O)C(C)OC(=O)/C=C/c1ccc2ccccc2n1 (stereo not given)	-4	48	x	63*	20
C[C@@H]1CN([C@H](C)CO)S(=O)(=O)c2ccc(C3=CCCC3)cc2O[C@@H]1CN(C)S(=O)(=O)c1cn(C)cn1	x	x	3	x	x
O=C(N[C@@H]1CC[C@@H](CCn2cc(C3CC3)nn2)O[C@H]1CO)c1cccnc1	x	x	-3	x	x
Clc1ccc(-n2nnc(-c3nccs3)n2)cc1Cl	u	41	6	19	15
Cc1ccc(C(=O)NCC(=O)OCc2csc(-c3ccccc3)n2)cc1	2	3	x	11	11
Cc1cc(C)c2sc(NC(=O)C3=COCCO3)nc2c1	24	35	24	54*	30
